Results on nine compounds are retold here after PubChem BioAssay.

A short description of assay [1]: small molecules captured by biotinylated probe aFSTL3 – biochemical, small-molecule microarray, fluorescence 635/667, stem cell growth factor project, primary screen (AID 1064).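 Note: measures binding of the biotinylated anti-FSTL3 antibody to printed compounds.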 The following applies: higher = more signal.
Assay [2] is described as follows: binders from COS7 lysate, DM2A8 probe, primary screen, torsin A project, cell lysate, small-molecule microarray, fluorescence 635/667 (AID 1065). The following applies: higher = more signal, COS7 lysate expressing mutant human TOR1A.
Assay [3] can be described thus: small molecules captured by biotinylated probe aFGF2 – biochemical, small-molecule microarray, fluorescence 635/667, stem cell growth factor project, primary screen (AID 1067).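 Note: measures binding of biotinylated aFGF2 protein to printed compounds on slides; z-score merges feature fluorescence and signal-to-noise across triplicate slides.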 The settings on record: higher = more signal.
The nature of assay [4]: small molecules captured by biotinylated probe aFGF10 – biochemical, small-molecule microarray, fluorescence 635/667, stem cell growth factor project, primary screen (AID 1071).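 Note: score merges 667 nm spot intensity and signal to noise from triplicate slides.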 The settings on record: higher = more signal.
In assay [5] the target is Neurogenic locus notch homolog protein 2 (Homo sapiens) (UniProt Q04721). As to the kind of experiment: small molecules binding Notch2 protein – biochemical, small-molecule microarray, 635 nm fluorescence, stem cell growth factors, primary screen (AID 1073). The settings on record: higher = more signal.
Sequence of Neurogenic locus notch homolog protein 2 (Homo sapiens) (Q04721 whole entry, looked up, canonical isoform): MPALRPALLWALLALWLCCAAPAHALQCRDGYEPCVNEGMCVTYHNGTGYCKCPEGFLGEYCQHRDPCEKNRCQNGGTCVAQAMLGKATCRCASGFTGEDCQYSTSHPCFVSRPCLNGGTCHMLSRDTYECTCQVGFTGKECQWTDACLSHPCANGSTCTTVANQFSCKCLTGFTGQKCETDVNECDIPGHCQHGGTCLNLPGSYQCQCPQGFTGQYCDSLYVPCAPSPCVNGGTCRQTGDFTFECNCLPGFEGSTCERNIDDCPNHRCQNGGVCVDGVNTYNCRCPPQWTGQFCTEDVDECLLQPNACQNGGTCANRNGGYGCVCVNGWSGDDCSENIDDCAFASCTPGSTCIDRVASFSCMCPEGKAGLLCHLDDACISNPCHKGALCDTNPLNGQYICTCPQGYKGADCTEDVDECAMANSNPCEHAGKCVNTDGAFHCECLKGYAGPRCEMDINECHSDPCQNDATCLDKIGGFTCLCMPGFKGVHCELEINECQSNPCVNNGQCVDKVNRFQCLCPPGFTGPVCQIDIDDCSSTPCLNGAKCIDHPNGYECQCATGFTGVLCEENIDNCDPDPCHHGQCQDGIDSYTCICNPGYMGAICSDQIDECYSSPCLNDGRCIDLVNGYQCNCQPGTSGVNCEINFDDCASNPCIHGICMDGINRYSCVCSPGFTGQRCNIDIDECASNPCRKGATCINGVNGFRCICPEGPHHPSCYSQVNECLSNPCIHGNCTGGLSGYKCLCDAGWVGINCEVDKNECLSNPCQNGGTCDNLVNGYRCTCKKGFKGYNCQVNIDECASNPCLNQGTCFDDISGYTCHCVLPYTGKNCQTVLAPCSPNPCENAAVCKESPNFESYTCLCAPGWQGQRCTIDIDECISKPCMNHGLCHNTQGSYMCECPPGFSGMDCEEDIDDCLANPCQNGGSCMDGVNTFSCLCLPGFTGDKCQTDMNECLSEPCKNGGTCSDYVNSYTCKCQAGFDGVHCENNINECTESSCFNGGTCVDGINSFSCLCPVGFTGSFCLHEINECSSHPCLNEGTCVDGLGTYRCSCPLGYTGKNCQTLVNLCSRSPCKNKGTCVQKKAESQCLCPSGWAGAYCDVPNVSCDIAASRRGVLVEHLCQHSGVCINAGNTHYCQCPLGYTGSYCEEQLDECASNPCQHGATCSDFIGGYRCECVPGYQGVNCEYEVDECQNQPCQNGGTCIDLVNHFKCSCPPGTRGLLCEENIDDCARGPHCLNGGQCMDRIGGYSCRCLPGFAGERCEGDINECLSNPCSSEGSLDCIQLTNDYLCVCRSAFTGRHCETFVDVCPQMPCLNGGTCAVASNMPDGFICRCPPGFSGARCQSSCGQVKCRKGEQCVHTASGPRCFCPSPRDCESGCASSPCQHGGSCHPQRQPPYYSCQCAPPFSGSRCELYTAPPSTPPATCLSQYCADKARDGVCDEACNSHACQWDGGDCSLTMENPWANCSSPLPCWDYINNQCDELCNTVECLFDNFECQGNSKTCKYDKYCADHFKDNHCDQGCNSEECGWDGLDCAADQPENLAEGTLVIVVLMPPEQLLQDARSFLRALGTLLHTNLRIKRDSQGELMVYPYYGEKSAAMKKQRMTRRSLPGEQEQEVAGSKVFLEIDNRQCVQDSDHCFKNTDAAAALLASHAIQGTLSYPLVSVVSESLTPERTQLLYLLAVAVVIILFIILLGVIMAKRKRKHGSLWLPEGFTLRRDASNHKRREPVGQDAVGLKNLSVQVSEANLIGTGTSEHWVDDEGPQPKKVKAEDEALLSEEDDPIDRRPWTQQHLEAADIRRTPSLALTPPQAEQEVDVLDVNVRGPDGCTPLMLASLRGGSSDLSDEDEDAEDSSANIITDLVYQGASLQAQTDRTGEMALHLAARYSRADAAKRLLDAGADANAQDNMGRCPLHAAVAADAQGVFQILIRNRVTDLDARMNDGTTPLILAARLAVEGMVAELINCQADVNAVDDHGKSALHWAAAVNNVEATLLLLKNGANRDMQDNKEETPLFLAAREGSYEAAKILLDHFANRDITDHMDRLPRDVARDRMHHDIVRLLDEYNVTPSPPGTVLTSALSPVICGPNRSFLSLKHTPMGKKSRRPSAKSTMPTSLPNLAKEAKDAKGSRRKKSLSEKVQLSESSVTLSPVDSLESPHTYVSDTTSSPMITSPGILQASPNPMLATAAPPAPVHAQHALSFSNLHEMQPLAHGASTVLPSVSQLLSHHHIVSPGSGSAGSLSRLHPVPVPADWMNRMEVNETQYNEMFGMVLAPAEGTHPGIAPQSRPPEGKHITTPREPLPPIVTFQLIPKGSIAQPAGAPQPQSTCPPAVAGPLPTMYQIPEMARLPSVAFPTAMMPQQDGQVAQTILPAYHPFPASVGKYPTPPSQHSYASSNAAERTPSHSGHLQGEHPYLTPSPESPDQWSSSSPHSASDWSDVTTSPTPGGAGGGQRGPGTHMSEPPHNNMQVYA
The target in assay [6] is Pro-neuregulin-1, membrane-bound isoform (Homo sapiens) (UniProt Q02297). Put plainly: small molecules binding neuregulin-1 protein – biochemical, small-molecule microarray, fluorescence 635/667, psychiatric disease protein project, primary screen (AID 1075).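 Note: score combines 667 nm spot fluorescence with signal to noise.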 The settings on record: NRG1 binding, 635 nm fluorescence, higher = more signal.
Sequence of Pro-neuregulin-1, membrane-bound isoform (Homo sapiens) (Q02297 whole entry, looked up, the tested form may be a part, canonical isoform): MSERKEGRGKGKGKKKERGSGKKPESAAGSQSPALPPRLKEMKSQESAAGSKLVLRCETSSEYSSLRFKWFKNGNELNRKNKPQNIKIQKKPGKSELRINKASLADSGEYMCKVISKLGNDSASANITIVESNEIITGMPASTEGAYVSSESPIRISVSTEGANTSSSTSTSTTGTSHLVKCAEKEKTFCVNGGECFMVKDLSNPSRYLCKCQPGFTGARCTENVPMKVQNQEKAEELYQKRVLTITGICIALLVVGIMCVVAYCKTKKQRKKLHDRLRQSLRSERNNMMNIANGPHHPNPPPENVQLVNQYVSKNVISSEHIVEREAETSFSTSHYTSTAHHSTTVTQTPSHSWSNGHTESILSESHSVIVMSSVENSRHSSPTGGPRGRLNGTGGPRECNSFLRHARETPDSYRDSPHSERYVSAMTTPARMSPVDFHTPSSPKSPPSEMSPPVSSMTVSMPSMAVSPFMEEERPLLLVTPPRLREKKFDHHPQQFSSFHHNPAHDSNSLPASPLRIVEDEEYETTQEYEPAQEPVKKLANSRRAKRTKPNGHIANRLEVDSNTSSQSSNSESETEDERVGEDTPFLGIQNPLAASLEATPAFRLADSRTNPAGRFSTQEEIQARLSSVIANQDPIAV
The subject of assay [7] is Neuregulin-1 EGF-like domain. As to the kind of experiment: small molecules binding NRG1 EGF domain – biochemical, small-molecule microarray, 635 nm fluorescence, primary screen (AID 1081).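 Note: binding of the protein to compounds printed on small-molecule microarray slides.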 The following applies: higher = more signal.
Assay [8] in a line: FRG1 expression reporter modulators in myotubes – cell-based, C2C12 myotubes, firefly/Renilla luciferase, luminescence, FRG1 inhibition for FSHD, primary screen (AID 1084). The following applies: FRG1 promoter luciferase, higher = more signal, called active from +8 up or from −8 down.
Assay [9] in a line: small molecules captured by biotinylated probe aFST – biochemical, small-molecule microarray, fluorescence 635/667, stem cell growth factor project, primary screen (AID 1086).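 Note: score merges 667 nm fluorescence with signal-to-noise of each printed compound spot.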 The settings on record: higher = more signal.
Assay [10] can be described thus: binders of probe aHhip on microarray, primary screen, stem cell growth factor project, biochemical, small-molecule microarray, fluorescence 635/667 (AID 1087).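 Note: score merges spot fluorescence at 667nm with spot signal to noise ratio.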 The following applies: higher = more signal.
Assay [11] deals with PRMT1 (protein arginine N-methyltransferase 1). As to the kind of experiment: small molecules binding arginine methyltransferase PRMT1 – biochemical, small-molecule microarray, 635 nm fluorescence, primary screen (AID 1088).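 Note: binding of Prmt1 protein to compounds spotted on small-molecule microarray slides.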 The settings on record: higher = more signal.
Assay [12] is described as follows: growth effects on S. cerevisiae YJM789 – YJM789 clinical isolate, OD600, 24 h, basal, primary screen (AID 1089).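 Note: growth of clinical yeast isolate S. cerevisiae YJM 789 seeded 1000 cells per well; test concentration not given here.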 The following applies: higher = more signal, called active from +8 up or from −8 down.
Assay [13] can be described thus: S. pombe growth modifiers, basal conditions – strain 972, OD600, 24 h, no modulator, primary screen (AID 1090).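 Note: basal condition with compound alone and no growth modifier present; test concentration not given here.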 The following applies: S. pombe 972 growth, higher = more signal, called active from +8 up or from −8 down.
The nature of assay [14]: budding yeast growth modifiers under rapamycin – strain BY4716, OD600, 96 h, primary screen (AID 1091). Note: test concentration not given here. The following applies: S. cerevisiae BY4716 + rapamycin, higher = more signal, called active from +8 up or from −8 down.
For assay [15], the target named is Torsin-1A-interacting protein 2 (Homo sapiens) (UniProt Q8NFQ8). Put plainly: small molecules binding lysate-expressed LULL1 – cell lysate, human LULL1 lysate, 635/667 nm fluorescence, primary screen (AID 1092).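 Note: score merges per-feature 667 nm fluorescence with signal-to-noise.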 The following applies: small-molecule microarray, hLULL1 lysate binding, 635 nm fluorescence; higher = more signal.
Sequence of Torsin-1A-interacting protein 2 (Homo sapiens) (Q8NFQ8 whole entry, looked up): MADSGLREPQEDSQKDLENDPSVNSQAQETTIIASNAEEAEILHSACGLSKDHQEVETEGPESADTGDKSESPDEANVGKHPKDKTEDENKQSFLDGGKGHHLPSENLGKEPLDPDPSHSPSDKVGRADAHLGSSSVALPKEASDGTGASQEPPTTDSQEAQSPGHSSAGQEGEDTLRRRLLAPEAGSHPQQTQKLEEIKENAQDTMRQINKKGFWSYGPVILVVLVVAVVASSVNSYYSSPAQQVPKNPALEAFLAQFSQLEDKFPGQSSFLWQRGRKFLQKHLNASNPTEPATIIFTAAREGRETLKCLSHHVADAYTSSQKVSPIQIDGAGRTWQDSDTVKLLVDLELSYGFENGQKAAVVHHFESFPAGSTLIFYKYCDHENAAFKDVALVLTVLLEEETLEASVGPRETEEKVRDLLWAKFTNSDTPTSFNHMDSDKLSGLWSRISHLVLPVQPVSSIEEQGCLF
The nature of assay [16]: optical density change of DRC41 E. coli – strain DRC41, OD650, 24 h, E. coli filamentation project, primary screen (AID 1093).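 Note: MC1000 strain lacking acrAB efflux and sulA so SOS filamentation is blocked; test concentration not given here.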 The settings on record: E. coli DRC41 growth, higher = more signal, called active from +8 up or from −8 down.
A short description of assay [17]: probe aLefty2 binding to arrayed compounds – biochemical, biotinylated probe, 635/667 nm fluorescence, primary screen (AID 1094).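 Note: score merges spot fluorescence near 667 nm with spot signal-to-noise ratio.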 The settings on record: small-molecule microarray, higher = more signal.
For assay [18], the system named is Noggin (protein binding on small-molecule microarray). Put plainly: small molecules binding Noggin protein – biochemical, 635/667 nm fluorescence, primary screen (AID 1095).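 Note: score merges 667 nm feature fluorescence with signal to noise over triplicate slides.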 The following applies: 635 nm fluorescence, higher = more signal.
The target of assay [19] is Neurogenic locus notch homolog protein 3 (Homo sapiens) (UniProt Q9UM47). Put plainly: small molecules binding NOTCH3 protein – biochemical, 635/667 nm fluorescence, primary screen (AID 1096). The settings on record: small-molecule microarray, 635 nm fluorescence, higher = more signal.
Assay [20] can be described thus: probe aEGFR binding to arrayed compounds – biochemical, biotinylated probe, 635/667 nm fluorescence, primary screen (AID 1097).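 Note: probe is a biotinylated anti-EGFR antibody binding compounds printed on slides; score combines fluorescence near 667 nm and signal to noise of each spot.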 The following applies: small-molecule microarray, higher = more signal.

Activity calls are given as the source filed them.

Turning to `CO[C@H]1O[C@H](CO)[C@@H](OC(=O)Nc2ccccc2)[C@@H]2OC(=O)[C@@H](Cc3ccccc3)C/C=C/C[C@H](Cc3ccccc3)C(=O)O[C@@H]12`, the composite z-score was -0.263 in [1]; 1.24 in [2]; -0.0737 in assay [3]; 0.393 in assay [4]; -0.0327 in assay [5]; 0.379 in assay [6]. Besides, the composite z-score in assay [7] is 0.324; in assay [9], 0.241; in assay [10], 0.176; in [11], 1.2; in [15], 1.41; in [17] it was 0.142. The composite z-score in assay [18] was -0.0235; in [19] it was -0.151; in [20], -0.0697. The z-score in assay [8] was -0.461 (inactive); in assay [12], 0.552 (inactive); in assay [13], -0.0693 (inactive); in [14] it was 1.04 (inactive); in assay [16], 0.386 (inactive).
`O=C1O[C@@H](c2ccccc2)[C@@H](c2ccccc2)N2[C@@H](c3ccccc3OCCO)[C@]3(C(=O)Nc4ccc(C#CC5(O)CCCCCC5)cc43)[C@@H](C(=O)N3CCCCCCC3)[C@H]12`: the composite z-score in assay [1] turned out to be 4.04; in assay [2] it was 2.44; in [3], 1.08; in [4], 1.47; in assay [5] it was 1.89; in [6], 2.67. For the same compound, the composite z-score in assay [7] turned out to be 1.4; in [9], 3.81; in [10] it was 3.97; in assay [11], 1.53; in assay [15], 5.07; in [17], 1.95. The composite z-score in assay [18] came to 2.46; in assay [19] it was 1; in [20] it was 1.52. Further, the z-score was -1.05 (inactive) in assay [8]; 0.834 (inactive) in assay [12]; -0.51 (inactive) in assay [13]; 2.57 (inactive) in assay [14]; 1.23 (inactive) in [16].
Take `COC(=O)[C@@]1(Cc2ccc(F)cc2)[C@H]2c3cc(C(=O)N(C)C)n(Cc4ccsc4Br)c3C[C@H]2CN1C(=O)c1ccccc1`: the composite z-score in assay [1] is 2.25; in [2] it was -0.3; in assay [3], 0.915; in [4] it was 1.01; in assay [5], 1.83; in assay [6], 1.88. The composite z-score in [7] is 0.529; in assay [9] it was 2.68; in assay [10] it was 3.87; in assay [11], -0.291; in assay [15], 3.64; in [17], 1.38. Further, the composite z-score was -0.322 in assay [18], 1.08 in assay [19] and 1.06 in [20]. Also, the z-score in assay [8] was 1.94 (inactive); in assay [12] it was 0.232 (inactive); in assay [13] it was 0.168 (inactive); in assay [14], 1.37 (inactive); in assay [16], -1.32 (inactive).
With `O=C1NC(=O)C2C1C=CC(C(O)C1CCCCC1)N2Nc1ccccn1` (stereo not given), the composite z-score was -0.236 in [1]; 0.0046 in [2]; -0.0524 in assay [3]; 0.235 in assay [4]; 0.629 in [5]; 1.37 in assay [6]. The composite z-score in [7] is 1.32; in [9], 0.265; in assay [10], -0.374; in assay [11] it was 0.327; in [15] it was 2.43; in assay [17] it was 0.0078. Besides, the figures for the composite z-score in [18], in assay [19] and in assay [20] were -0.401, 0.492 and -0.104, respectively. The z-score is 1.64 (inactive) in [8]; 0.459 (inactive) in [12]; 0.633 (inactive) in assay [13]; 0.117 (inactive) in [14]; -1.5 (inactive) in [16].
In the case of `[N-]=[N+]=NCc1ccccc1[C@H]1OC(c2ccc(OCCCO)cc2)=N[C@@]1(Cc1ccccc1N=[N+]=[N-])C(=O)O`, the composite z-score in assay [1] is 0.377; in [2] it was 1.08; in assay [3], 0.0997; in [4], 0.503; in assay [5] it was 1.37; in [6] it was 1.21. Moreover, the composite z-score came out at 1.24 in [7]; 0.632 in assay [9]; 0.0623 in assay [10]; 1.57 in assay [11]; 2.78 in assay [15]; 0.359 in [17]. For the same compound, the composite z-score worked out at 0.145 in assay [18], 1.06 in [19] and 0.0783 in [20]. Moreover, the z-score in [8] was 4.15 (inactive); in [12] it was -0.467 (inactive); in [13] it was -4.46 (inactive); in [14] it was -1.66 (inactive); in [16], -0.0765 (inactive).
For `C=CCOC(=O)[C@@H]1[C@H]2C(=O)O[C@H](c3ccccc3)[C@H](c3ccccc3)N2[C@H](c2ccc(OCCOC(=O)[C@H]3C[C@H]4C(=O)N[C@@H](CCCCN(C)C)C(=O)N4[C@H]3c3cccc(OCCO)c3)cc2)[C@@]12C(=O)Nc1ccccc12`, the composite z-score in assay [1] was 1.24; in assay [2], 0.596; in [3] it was 0.031; in [4] it was -0.629; in assay [5] it was -1.13; in assay [6] it was 1.96. The composite z-score was 0.815 in assay [7]; -0.651 in assay [9]; -0.166 in assay [10]; 0.831 in assay [11]; 0.729 in assay [15]; 0.0897 in assay [17]. The composite z-score in [18] was 0.221; in assay [19], -0.414; in assay [20], -0.0039. Further, the z-score in [8] was 1.02 (inactive); in assay [12], -0.292 (inactive); in assay [13], 1.12 (inactive); in assay [14], 0.171 (inactive); in assay [16], -0.0426 (inactive).
For the compound `[N-]=[N+]=NCc1ccccc1[C@H]1OC(c2ccc(OCCCO)cc2)=N[C@@]1(CCS(=O)(=O)c1ccccc1)C(=O)NCCN1CCOCC1`, the composite z-score in assay [1] is -0.0144; in assay [2] it was -0.523; in [3], 0.126; in [4], 1.04; in [5] it was 1.67; in [6], 1.57. For the same compound, the composite z-score is 1.27 in [7]; 1.16 in [9]; -0.0095 in [10]; 1.56 in assay [11]; 3.5 in assay [15]; 0.181 in [17]. Further, the composite z-score in [18] stood at 0.0038; in assay [19], 1.06; in [20] it was 0.214. Besides, the z-score is 3.26 (inactive) in [8]; 0.917 (inactive) in [12]; 0.306 (inactive) in assay [13]; 1.27 (inactive) in [14]; -0.0501 (inactive) in assay [16].
In the case of `COC(=O)[C@]1(Cc2ccccc2CN=[N+]=[N-])N=C(c2ccc(OCCCO)cc2)O[C@@H]1c1ccccc1N=[N+]=[N-]`, the composite z-score in [1] was 0.0455; in assay [2], 0.157; in assay [3], -0.0465; in [4], -0.223; in assay [5], -0.206; in [6], 0.829. Further, the composite z-score is 1.18 in assay [7]; 0.163 in assay [9]; -0.266 in [10]; 0.907 in [11]; 1.22 in assay [15]; 0.0269 in [17]. Moreover, the composite z-score in assay [18] was 0.398; in [19], -0.122; in assay [20], -0.297. The z-score in assay [8] is 3.39 (inactive); in [12] it was -0.267 (inactive); in assay [13] it was -1.58 (inactive); in [14], 36.1 (active); in assay [16], 1.08 (inactive).
As for `COc1ccc(C(O)C2C=CC3C(=O)N(c4ccccc4)C(=O)C3N2Nc2ccccc2F)c2ccccc12` (stereo not given), the composite z-score came to 1.24 in [1]; 1.08 in assay [2]; 0.433 in assay [3]; 1.14 in assay [4]; 1.72 in [5]; 1.79 in [6]. For the same compound, the composite z-score in [7] was 1.23; in assay [9], 1.89; in assay [10], -0.233; in assay [11] it was 1.55; in assay [15] it was 3.33; in assay [17], 0.582. Further, the values for the composite z-score in assay [18], in [19] and in [20] were 0.117, 1.05 and 0.697, respectively. In addition, the z-score is 1.25 (inactive) in assay [8]; -0.466 (inactive) in assay [12]; -0.0101 (inactive) in assay [13]; 0.257 (inactive) in assay [14]; -0.0841 (inactive) in assay [16].
